# Source: PubChem BioAssay
# An excerpt weighted towards active compounds, which were near 27% of everything screened.
# CYP2C9 inhib: inhibitors of human CYP2C9; P11712; CYP2C9 Supersomes, luciferin-H conversion, luminescence; inhibition, % at 5 µM; actives 20% (n = 96,000); AID 777;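 active means blocking of liver enzyme CYP2C9 beyond about 50% at 5 µM, limit read from the data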
# CYP2C9 activ: CYP2C9 (human) activation; recombinant CYP2C9, luciferin-H conversion, luminescence; active compounds read high; factor 1 = untreated enzyme, 0 = blocked; actives 1.4% (n = 96,000); AID 1024; P11712; activation factor at 5 µM;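 active means activation factor of 2 or more for CYP2C9 at a 5 µM dose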;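 further: 0 = sulfaphenazole-blocked wells and 1 = vehicle-only wells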
# PTK2B oligo ant: antagonists of human Pyk2 oligomerization; Q14289; Q293 cells, Pyk2 FERM NanoBiT luminescence; active compounds read low; z-score (the deposit names both 25 µM and 10 µM); actives 0.83% (n = 99,000);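 active means Z-score of -3 or lower, scaled per plate to the spread of control and sample wells; inactive means z-score above -3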;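 further: negative z-score means lost luminescence so less FERM oligomerization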
# Target sequence (Q14289 whole entry, looked up): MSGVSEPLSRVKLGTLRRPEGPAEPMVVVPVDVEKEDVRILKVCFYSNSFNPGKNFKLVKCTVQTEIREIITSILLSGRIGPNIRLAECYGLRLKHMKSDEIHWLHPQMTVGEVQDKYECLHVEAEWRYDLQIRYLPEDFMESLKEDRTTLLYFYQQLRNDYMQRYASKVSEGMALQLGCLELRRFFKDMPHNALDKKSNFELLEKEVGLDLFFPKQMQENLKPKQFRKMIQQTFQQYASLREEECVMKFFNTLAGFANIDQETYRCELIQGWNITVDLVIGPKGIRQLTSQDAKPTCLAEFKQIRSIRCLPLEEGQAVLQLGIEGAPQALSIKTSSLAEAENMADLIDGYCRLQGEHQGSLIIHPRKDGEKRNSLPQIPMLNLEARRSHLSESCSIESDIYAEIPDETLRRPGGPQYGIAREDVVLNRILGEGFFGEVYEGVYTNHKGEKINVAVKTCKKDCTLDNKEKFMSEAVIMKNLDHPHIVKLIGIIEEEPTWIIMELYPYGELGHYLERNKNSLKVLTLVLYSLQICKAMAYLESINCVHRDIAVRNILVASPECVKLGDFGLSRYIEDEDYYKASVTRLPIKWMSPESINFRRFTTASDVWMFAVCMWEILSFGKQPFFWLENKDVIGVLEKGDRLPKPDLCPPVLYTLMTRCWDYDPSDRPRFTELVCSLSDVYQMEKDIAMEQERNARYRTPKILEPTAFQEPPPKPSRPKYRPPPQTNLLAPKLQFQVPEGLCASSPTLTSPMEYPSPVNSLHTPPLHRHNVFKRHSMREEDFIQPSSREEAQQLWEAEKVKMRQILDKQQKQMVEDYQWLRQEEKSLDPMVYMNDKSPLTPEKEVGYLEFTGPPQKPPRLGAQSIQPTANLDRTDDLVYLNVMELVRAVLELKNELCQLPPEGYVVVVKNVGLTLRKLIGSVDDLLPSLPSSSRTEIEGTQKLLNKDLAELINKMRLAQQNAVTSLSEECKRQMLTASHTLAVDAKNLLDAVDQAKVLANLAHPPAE
# Cav32 inh: blocks human Cav3.2 T-type calcium channel; B-score at 10 µM; Cav3.2-expressing cells, Fluo-4 calcium fluorescence FDSS; active compounds read low; AID 449739; actives 4% (n = 100,000);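 active means single-dose well whose peak fluorescence ratio is a statistical outlier from its plate by either plate-standardised score or position-corrected B-score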
# CYP2C19 activ: increases human CYP2C19 enzyme activity. AID 1025. activation factor at 5 µM. 96,000 tested, under 10 active. P33261. recombinant CYP2C19, luciferin-H EGE luminescence; active compounds read high; 0 = fully inhibited enzyme, 1 = untreated enzyme;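 active means activation factor of at least 2 at 5 µM in the primary screen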;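 further: 0 = wells with 2.5 mM tranylcypromine and 1 = vehicle-only wells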
# CYP2C19 inh: blocks human cytochrome P450 2C19; CYP2C19 Supersomes, luciferin-H EGE luminescence, 30 min; inhibition, % at 5 µM; actives 21% (n = 96,000); AID 778;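 active means CYP2C19 inhibition above a set limit at 5 µM in the primary screen, cut at about 50% in these data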;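 further: plate controls were negative control wells for no effect and 2.5 mM tranylcypromine positive control for full effect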
# The depositor's hits bear a star; nt = no result given.
SMILES,CYP2C9 inhib,CYP2C9 activ,PTK2B oligo ant,Cav32 inh,CYP2C19 activ,CYP2C19 inh
CCOC(=O)C1CCCN(C(=O)COc2ccccc2O)C1 (stereo unspecified),16,0.8,0.82,0.78,0.7,35
Cc1nn(-c2nc(-c3ccco3)cc(C(F)(F)F)n2)c(C)c1Br,52*,0.5,0.64,0.091,0.8,16
COc1ccc(CCNC(=O)c2c(O)c3c([nH]c2=O)CCCC3)cc1,38,0.6,3.9,0.84,0.8,19
O=C1CCc2cc(S(=O)(=O)NC(Cc3ccccc3)C(=O)NCCC3=CCCCC3)ccc2N1 (stereo unspecified),61*,0.4,nt,-1.7,0.3,68*
Cc1cccc(-n2c(SCC(=O)NC3CCCC3)nnc2-c2ccoc2C)c1,nt,nt,-0.84,-0.76,nt,nt
O=C(c1ccccc1)N1CCN(CC(O)COCC2CC=CCC2)CC1 (stereo unspecified),8,0.9,0.56,0.69,0.9,13
CCOc1cc(/C=C2\SC(=S)N(Nc3ccccc3)C2=O)ccc1O,3,1,-3.6*,nt,1,1
CC1(C)Cc2c(C#N)c(N3CCN(C(=O)c4ccccc4)CC3)nc(-c3ccco3)c2CS1,nt,nt,-0.5,-2.6,nt,nt
COC(=O)C1C(=O)C2=C(CC1C)NC(C)=C(C(=O)OC(C)C)C2c1ccc(C)o1 (stereo unspecified),59*,0.4,-0.38,-0.59,0.8,21
CCC(=O)Nc1ccc(S(=O)(=O)N2CCc3ccccc3C2)cc1,-76,1.8,nt,-4.5*,0.1,86*
COC(=O)NCc1ccc(Cl)c(Cl)c1,3,1,0.03,-1.6,0.4,64*
CC(=O)Oc1ccccc1C(=O)Nc1ccccc1,nt,nt,nt,-0.59,nt,nt
CC(C)NC(=O)c1ccccc1NC(=O)CCc1ccccc1,nt,nt,-0.24,0.045,nt,nt
CC(=O)Nc1ccc(C(=O)CSc2nnc3scc(-c4ccccc4)n23)cc1,58*,0.4,0.62,0.2,0.7,34
Nn1c(Nc2ccccc2)nc2sc3c(c2c1=O)CCC3,98*,0,-1.3,-0.047,0.3,75*
CCCN(CCC)S(=O)(=O)c1ccc(C(=O)Nc2nnc(CSC)o2)cc1,18,0.8,-2.1,-1.5,1,1
COc1ccc(S(=O)(=O)N2CCN(c3ccccc3OC)CC2)cc1OC,6,0.9,-1.7,0.13,0.2,80*
CCOc1ccc(C(C)=O)cc1COc1ccc(-n2cnnn2)cc1,78*,0.2,0.16,-0.67,0,97*
O=C1O/C(=C/C(=O)N2CCOCC2)c2ccccc21,nt,nt,0.22,0.16,nt,nt
CCCCN(CCCC)c1ccc(C(=O)c2ccccc2C(=O)O)c(O)c1,64*,0.4,1.1,-3.2,0.7,35
COc1ccc(NC(=O)c2csc(Cc3ccccc3)n2)cc1,64*,0.4,-1.1,-1,0.5,50*
Nc1c(C(=O)NCc2ccc(F)cc2)c2nc3ccccc3nc2n1CCCN1CCOCC1,20,0.8,0.22,-2.9,0.6,36
Cc1ccc(S(=O)(=O)NNC(=O)c2snnc2C)cc1,9,0.9,0.56,0.009,1.1,-10
CC(=O)Nc1ccc(SCC(=O)c2cc(C)n(Cc3cccs3)c2C)cc1,63*,0.4,0.22,-0.28,0.9,14
O=C(CSc1n[nH]c(-c2cccs2)n1)NCc1cccs1,25,0.8,1,-0.46,0.3,69*
SMILES,CYP2C9 inhib,CYP2C9 activ,PTK2B oligo ant,Cav32 inh,CYP2C19 activ,CYP2C19 inh
O=C(CN1CCN(c2ccccc2F)CC1)Nc1ccccc1F,80*,0.2,1,nt,0.1,88*
COc1ccc(S(=O)(=O)N[C@@H](Cc2ccccc2)C(=O)N2CC[C@@]3(O)CCCC[C@H]3C2)cc1,49,0.5,1.2,0.38,0.7,34
COc1ccc2cc(CCNC(=O)c3c(-c4ccccc4Cl)noc3C)c(=O)[nH]c2c1,67*,0.3,nt,nt,0.6,43
COc1ccc(N2CCN(C(=O)c3ccc(NS(=O)(=O)c4ccc(F)c(F)c4)cc3)CC2)cc1,93*,0.1,0.39,-3.1,0.8,24
Cc1onc(-c2ccccc2)c1C(=O)Nc1sc2c(c1C#N)CCC2,68*,0.3,0.18,-1.9,1,4
Cc1cc(NC(=O)CCC(=O)N(CC(=O)NC2CCCC2)c2cccc(C)c2C)no1,nt,nt,0.09,-1.8,nt,nt
O=C(c1ccco1)N1CCN(c2nc3ccsc3c(=O)s2)CC1,64*,0.4,nt,0.25,0.6,44
COc1ccc(NC(=O)CN(C)S(=O)(=O)c2cccs2)cc1,49,0.5,-0.16,0.27,0.6,44
Cn1c(=O)c2c3c(sc2n2c(SCC(N)=O)nnc12)CC(C(C)(C)C)CC3 (stereo unspecified),14,0.9,-0.05,4.2*,0.4,58*
CCCCOC(=O)CSC1=C(C#N)C(c2ccc3c(c2)OCO3)CC(=O)N1 (stereo unspecified),57*,0.4,0.47,-2.3,0.5,48
O=C(CSc1nnc2sc3ccccc3n12)N1CCN(c2ccccc2)CC1,-178,2.8*,1.1,0.14,0.9,9
CCN(Cc1cc2cc(OC)ccc2[nH]c1=O)C(=O)c1ccncc1,68*,0.3,-0.8,0.17,0.3,74*
CCc1ccc(/C=C2\SC(=S)N(CCCC(=O)Nc3ccccn3)C2=O)cc1,47,0.5,-0.15,-3.3,0.7,26
COc1ccc2cc(CCNC(=O)C3CC3)c(=O)[nH]c2c1,7,0.9,-0.21,nt,1,4
COc1ccc(C)cc1S(=O)(=O)N1c2ccccc2CC1C (stereo unspecified),96*,0,0.91,-0.85,0,96*
CN(C)CCCn1c(NC(=O)C2CCCCC2)nc2ccccc21,-19,1.2,-0.91,-3.6*,1.2,-15
CCn1c(C)nc2cc(S(=O)(=O)N3CCCC3)ccc21,-35,1.3,1.6,-0.26,0.9,13
Cc1ccc(Cl)cc1N1CCN(C(c2cccnc2)c2nnnn2C2CCCCC2)CC1 (stereo unspecified),93*,0.1,-1.6,-5*,0,98*
CCOC(=O)c1ccc(NC(=O)CN(c2ccc(C)cc2)S(=O)(=O)c2c(C)n[nH]c2C)cc1,76*,0.2,-3.4*,nt,0.8,19
Cc1cc(NS(=O)(=O)c2ccc(Nc3nc(-c4sc(NC(=O)c5ccccc5)nc4C)cs3)cc2)no1,75*,0.3,nt,0.29,1.2,-18
O=C(Nc1ccc(Cl)cc1)OCc1cc(-c2ccccc2Cl)on1,0,1,-0.16,nt,0.9,10
Cc1ccc(NC(=S)NNC(=O)c2ccco2)cc1,0,1,0.98,0.23,0.9,9
O=C(O)c1ccc(CSc2nnc(COc3ccc(Cl)cc3Cl)o2)cc1,19,0.8,nt,-9.2*,1,-1
Cc1cccc2[nH]c3c(N4CCC5(CC4)OCCO5)ncnc3c12,17,0.8,-0.8,1.5,0.5,51*
